This is an account of results in PubChem BioAssay (NCATS).

Values without a mark were called inactive. Records with an inconclusive call do not appear. Active and inactive are the calls of the source. Unless noted, calls follow the shape of the dose curve; as a rule, active = well fitted curve in the direction sought with a large enough effect; inconclusive = small, poorly fitted or top-dose-only effect, or another doubt; inactive = no such curve, though single readings can be large; an effect the other way counts as inactive or inconclusive.

Assay [1] concerns the target Atrial natriuretic peptide receptor 1 (Homo sapiens) (UniProt P16066). Kind of assay: Natriuretic polypeptide receptor (hNpr1) antagonism - Pilot screen (AID 1347049; calls by dose curve;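 also: agonist-evoked cGMP luminescence read 20 min after hNppA addition; series mostly up to about 58 µM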). A digest of the protocol: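 HEK293 cells co-expressing hNpr1 and the GloSensor pGS-40F cGMP luciferase sensor were preloaded with 2% GloSensor reagent for 2 h. Compounds were added for 30 min at room temperature, then cells were stimulated with 0.1 nM hNppA for 20 min before luminescence readout.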

Assay [2] has as its target Atrial natriuretic peptide receptor 2 (Homo sapiens) (UniProt P20594). Kind of assay: Natriuretic polypeptide receptor (hNpr2) antagonism - Pilot subtype selectivity assay (AID 1347050; calls by dose curve). A digest of the protocol:
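cGMP-sensor HEK293/hNpr2 cells; 2% GloSensor reagent 2 h RT; compounds 30 min; baseline luminescence read; 1 nM hNppC agonist 20 min RT; final luminescence read by CCD camera. Antagonism = reduced post-agonist signal.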

The nature of assay [3]: NS1 protein of Zika virus - qHTS assay to identify small molecule inhibitors in human HEK 293 cells (AID 1347053). Also: series mostly up to about 46 µM; nearly all actives have a fitted effect of over 55% in size. A digest of the protocol:
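Inhibition of NS1 expression was scored in HEK 293 cells given compound 1 h ahead of MR766 virus (MOI = 0.5). Following 24 h at 37 C, two anti-NS1 antibodies generated a TR-FRET signal, scaled between uninfected and infected controls.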
Background: In qHTS, concentration-response curves come from the screen itself.

Assay [4] has as its target T1, Tyrosine-protein phosphatase non-receptor type substrate 1 (Homo sapiens) + Leukocyte surface antigen CD47 (Homo sapiens) (UniProt P78324+Q08722). Kind of assay: CD47-SIRPalpha protein protein interaction - Alpha assay qHTS validation (AID 1347059).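 Also: bead proximity luminescence from CD47 binding SIRPalpha after compound preincubation with SIRPalpha.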 A digest of the protocol:
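Soluble extracellular domains: Avi-tag biotinylated SIRPalpha (25 nM) preincubated 30 min RT with compound, then 6His-CD47 (12.5 nM) 30 min; Ni-NTA acceptor and streptavidin donor beads (10 ug/mL) 30 min, AlphaScreen read. PBS pH 7.4, 0.05% IGEPAL.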

Assay [5] deals with Parathyroid hormone/parathyroid hormone-related peptide receptor (Homo sapiens) (UniProt Q03431). Description: qHTS for PTHR1 Agonists: Optimization Screen against the NCGC LOPAC library (AID 1347079).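 Also: GloSensor cAMP luminescence in HEK-293 GP2 cells expressing human PTHR1 with IBMX.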 A digest of the protocol: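 Compounds were tested across a qHTS titration. PTHR1-expressing GP2 cells report cAMP rises via GloSensor luminescence after 1 hr compound exposure at 37C with IBMX present.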

Assay [6] in a line: qHTS of pediatric cancer cell lines to identify multiple opportunities for drug repurposing: Primary screen for TC32 cells (AID 1347089). Also: nearly all actives have a fitted effect of over 60% in size. Also: potency is read from the fitted curve at half-maximal effect. The method in brief:
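In the primary qHTS, MIPE compounds were tested at 11 concentrations (0.78 nM to 46 µM) and NPC compounds at 8 (0.59 nM to 46 µM) on TC32 cells for 48 h. CellTiter-Glo luminescence gave viability.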

Assay [7] can be described thus: qHTS of pediatric cancer cell lines to identify multiple opportunities for drug repurposing: Primary screen for DAOY cells (AID 1347090). Also: nearly all actives have a fitted effect of over 55% in size. Also: potency is read from the fitted curve at half-maximal effect. The method in brief:
(§1)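 Eight- or eleven-point concentration series, 48 h treatment at 37 degrees C in growth media; readout CellTiter-Glo luminescence. Potency and efficacy were taken from the concentration-response curves.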

Assay [8] in a line: qHTS of pediatric cancer cell lines to identify multiple opportunities for drug repurposing: Primary screen for SJ-GBM2 cells (AID 1347091). Also: potency is read from the fitted curve at half-maximal effect. The method in brief:
as §1

Assay [9] can be described thus: qHTS of pediatric cancer cell lines to identify multiple opportunities for drug repurposing: Primary screen for A673 cells (AID 1347092). Also: nearly all actives have a fitted effect of over 45% in size. The method in brief: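 48 h compound exposure, A673, 500-1,000 cells/well, 37 degrees C/5% CO2. MIPE: 11-point, 0.78 nM-46 µM; NPC: 8-point, 0.59 nM-46 µM (final). Readout CellTiter-Glo luminescence after 15 min RT.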
Assay [10] is described as follows: qHTS of pediatric cancer cell lines to identify multiple opportunities for drug repurposing: Primary screen for SK-N-MC cells (AID 1347093). Also: potency is read from the fitted curve at half-maximal effect. A digest of the protocol: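 Metabolically active cells were quantified by ATP-dependent luminescence (CellTiter-Glo, 15 min at room temperature) following 48 h treatment. Cells had been plated at 500-1,000 per well and settled for 5 h beforehand.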

Assay [11] in a line: qHTS of pediatric cancer cell lines to identify multiple opportunities for drug repurposing: Primary screen for BT-37 cells (AID 1347094). Also: potency is read from the fitted curve at half-maximal effect. The method in brief:
(§2)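 Plated cells (500-1,000 per well, growth media) were allowed to settle for 5 hours, treated with compound dilutions for 48 hours, then lysed with CellTiter-Glo for 15 min at room temperature before luminescence reading.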

Assay [12] is described as follows: qHTS of pediatric cancer cell lines to identify multiple opportunities for drug repurposing: Primary screen for U-2 OS cells (AID 1347096). Also: nearly all actives have a fitted effect of over 50% in size. Also: potency is read from the fitted curve at half-maximal effect. The method in brief: (§3)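 Cells (500-1,000/well) in growth media were settled 5 h at 37 degrees C, then given compounds for 48 h. Viability was read as CellTiter-Glo luminescence. Primary runs used MIPE at 11 points (0.78 nM-46 µM) and NPC at 8 points (0.59 nM-46 µM); follow-ups used 11 points.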

Assay [13] in a line: qHTS of pediatric cancer cell lines to identify multiple opportunities for drug repurposing: Primary screen for Saos-2 cells (AID 1347097). Also: nearly all actives have a fitted effect of over 40% in size. Also: potency is read from the fitted curve at half-maximal effect. The method in brief:
as §2

The nature of assay [14]: qHTS of pediatric cancer cell lines to identify multiple opportunities for drug repurposing: Primary screen for SK-N-SH cells (AID 1347098). Also: nearly all actives have a fitted effect of over 65% in size. Also: potency is read from the fitted curve at half-maximal effect. The method in brief: (§4)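 Cells (500-1,000/well) rested 5 h, then received compounds for 48 h; metabolically active cells were measured by CellTiter-Glo luminescence. Final concentrations spanned up to 46 µM (MIPE, 11-point) or 0.59 nM-46 µM (NPC, 8-point) in primary screens, 11-point in follow-ups.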

Assay [15] is described as follows: qHTS of pediatric cancer cell lines to identify multiple opportunities for drug repurposing: Primary screen for NB1643 cells (AID 1347099). Also: nearly all actives have a fitted effect of over 50% in size. The method in brief:
as §2

Assay [16] in a line: qHTS of pediatric cancer cell lines to identify multiple opportunities for drug repurposing: Primary screen for LAN-5 cells (AID 1347100). Also: potency is read from the fitted curve at half-maximal effect. A digest of the protocol:
as §3

A short description of assay [17]: qHTS of pediatric cancer cell lines to identify multiple opportunities for drug repurposing: Primary screen for BT-12 cells (AID 1347101). Also: nearly all actives have a fitted effect of over 25% in size. Also: potency is read from the fitted curve at half-maximal effect. The method in brief:
as §4

For assay [18], the target named is T1, Tyrosine-protein phosphatase non-receptor type substrate 1 (Homo sapiens) + Leukocyte surface antigen CD47 (Homo sapiens). Description: CD47-SIRPalpha protein protein interaction - LANCE assay qHTS validation (AID 1347057; active = well fitted curve in the direction sought with a large enough effect in the signal ratio, with a control signal flat, not every such curve was filed as active; the % refers to the signal ratio; also: series mostly up to about 38 µM). A digest of the protocol:
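First, His-tagged CD47 and Eu-labelled anti-His antibody met the compound for 30 min; next, site-specifically biotinylated SIRPalpha was added for 30 min; finally streptavidin-APC was added before reading the TR-FRET ratio.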

Assay [19] can be described thus: qHTS of pediatric cancer cell lines to identify multiple opportunities for drug repurposing: Primary screen for NB-EBc1 cells (AID 1347095). Also: potency is read from the fitted curve at half-maximal effect. A digest of the protocol: as §2
Assay [20] addresses T1, Tyrosine-protein phosphatase non-receptor type substrate 1 (Homo sapiens) + Leukocyte surface antigen CD47 (Homo sapiens). Description: CD47-SIRPalpha protein protein interaction - HTRF assay qHTS validation (AID 1347058; active = well fitted curve in the direction sought with a large enough effect in the signal ratio, not every such curve was filed as active; the % refers to the signal ratio; also: series mostly up to about 38 µM). The method in brief:
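TR-FRET read (Ch1/Ch2 ratio) of soluble extracellular CD47 and Avi-biotinylated SIRPalpha domains in PBS pH 7.4 with 0.05% IGEPAL; 7-point compound titration. Sequential 30 min room-temperature steps; non-biotinylated SIRPalpha as control inhibitor.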
On the technique in general: TR-FRET usually uses a lanthanide donor and a delayed reading to cut background.

Sequence of Atrial natriuretic peptide receptor 1 (Homo sapiens) (P16066 whole entry, looked up): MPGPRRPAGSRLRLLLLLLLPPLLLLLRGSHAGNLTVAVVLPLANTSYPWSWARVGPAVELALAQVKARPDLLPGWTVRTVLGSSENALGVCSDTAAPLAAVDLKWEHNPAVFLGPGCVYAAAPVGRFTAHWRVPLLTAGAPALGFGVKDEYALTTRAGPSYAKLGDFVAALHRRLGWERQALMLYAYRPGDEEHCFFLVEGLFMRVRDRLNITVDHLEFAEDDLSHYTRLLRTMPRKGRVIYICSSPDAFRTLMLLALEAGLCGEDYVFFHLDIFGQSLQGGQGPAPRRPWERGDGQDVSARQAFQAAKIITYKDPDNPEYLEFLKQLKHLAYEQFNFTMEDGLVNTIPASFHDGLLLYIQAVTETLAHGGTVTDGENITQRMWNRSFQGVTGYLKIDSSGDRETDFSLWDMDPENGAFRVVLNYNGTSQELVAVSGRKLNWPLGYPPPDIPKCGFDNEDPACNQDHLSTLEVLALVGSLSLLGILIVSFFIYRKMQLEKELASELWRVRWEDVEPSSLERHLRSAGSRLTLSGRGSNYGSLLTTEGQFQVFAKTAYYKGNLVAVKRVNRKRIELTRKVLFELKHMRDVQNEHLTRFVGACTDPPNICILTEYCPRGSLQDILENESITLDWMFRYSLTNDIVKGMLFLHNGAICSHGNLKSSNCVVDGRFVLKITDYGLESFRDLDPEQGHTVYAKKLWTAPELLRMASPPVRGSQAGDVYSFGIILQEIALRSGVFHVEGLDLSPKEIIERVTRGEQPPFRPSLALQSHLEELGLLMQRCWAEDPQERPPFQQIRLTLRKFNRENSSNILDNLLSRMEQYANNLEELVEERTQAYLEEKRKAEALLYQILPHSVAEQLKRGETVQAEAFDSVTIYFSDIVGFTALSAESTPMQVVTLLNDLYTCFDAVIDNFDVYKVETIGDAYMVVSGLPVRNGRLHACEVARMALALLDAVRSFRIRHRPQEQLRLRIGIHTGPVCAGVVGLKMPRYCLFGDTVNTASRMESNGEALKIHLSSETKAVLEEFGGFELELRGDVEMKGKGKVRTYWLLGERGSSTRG
T1 sequence (P78324 whole entry, looked up, the tested form may be a part): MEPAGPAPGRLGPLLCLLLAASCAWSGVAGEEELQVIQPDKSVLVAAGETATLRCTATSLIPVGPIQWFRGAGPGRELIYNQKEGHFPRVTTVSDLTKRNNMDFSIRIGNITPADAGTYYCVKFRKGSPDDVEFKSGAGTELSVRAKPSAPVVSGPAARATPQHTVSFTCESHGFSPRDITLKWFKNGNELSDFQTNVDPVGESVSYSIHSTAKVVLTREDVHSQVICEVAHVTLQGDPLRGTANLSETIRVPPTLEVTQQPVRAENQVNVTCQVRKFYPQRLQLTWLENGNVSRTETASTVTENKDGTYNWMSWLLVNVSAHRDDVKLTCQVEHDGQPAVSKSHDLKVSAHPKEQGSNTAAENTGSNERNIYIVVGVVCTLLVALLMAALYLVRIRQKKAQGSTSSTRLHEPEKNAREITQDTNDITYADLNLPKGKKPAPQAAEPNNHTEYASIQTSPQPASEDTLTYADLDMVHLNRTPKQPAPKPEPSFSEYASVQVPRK
T1 sequence (Q08722 whole entry, looked up, the tested form may be a part): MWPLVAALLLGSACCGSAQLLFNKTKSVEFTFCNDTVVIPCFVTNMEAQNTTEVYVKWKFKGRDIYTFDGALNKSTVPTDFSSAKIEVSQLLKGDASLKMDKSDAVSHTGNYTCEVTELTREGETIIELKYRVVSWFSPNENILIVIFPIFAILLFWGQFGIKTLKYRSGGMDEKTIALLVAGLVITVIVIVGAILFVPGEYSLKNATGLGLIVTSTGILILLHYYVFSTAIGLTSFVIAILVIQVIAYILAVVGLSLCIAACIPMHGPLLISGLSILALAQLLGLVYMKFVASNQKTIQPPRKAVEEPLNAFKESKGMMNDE
Sequence of Atrial natriuretic peptide receptor 2 (Homo sapiens) (P20594 whole entry, looked up): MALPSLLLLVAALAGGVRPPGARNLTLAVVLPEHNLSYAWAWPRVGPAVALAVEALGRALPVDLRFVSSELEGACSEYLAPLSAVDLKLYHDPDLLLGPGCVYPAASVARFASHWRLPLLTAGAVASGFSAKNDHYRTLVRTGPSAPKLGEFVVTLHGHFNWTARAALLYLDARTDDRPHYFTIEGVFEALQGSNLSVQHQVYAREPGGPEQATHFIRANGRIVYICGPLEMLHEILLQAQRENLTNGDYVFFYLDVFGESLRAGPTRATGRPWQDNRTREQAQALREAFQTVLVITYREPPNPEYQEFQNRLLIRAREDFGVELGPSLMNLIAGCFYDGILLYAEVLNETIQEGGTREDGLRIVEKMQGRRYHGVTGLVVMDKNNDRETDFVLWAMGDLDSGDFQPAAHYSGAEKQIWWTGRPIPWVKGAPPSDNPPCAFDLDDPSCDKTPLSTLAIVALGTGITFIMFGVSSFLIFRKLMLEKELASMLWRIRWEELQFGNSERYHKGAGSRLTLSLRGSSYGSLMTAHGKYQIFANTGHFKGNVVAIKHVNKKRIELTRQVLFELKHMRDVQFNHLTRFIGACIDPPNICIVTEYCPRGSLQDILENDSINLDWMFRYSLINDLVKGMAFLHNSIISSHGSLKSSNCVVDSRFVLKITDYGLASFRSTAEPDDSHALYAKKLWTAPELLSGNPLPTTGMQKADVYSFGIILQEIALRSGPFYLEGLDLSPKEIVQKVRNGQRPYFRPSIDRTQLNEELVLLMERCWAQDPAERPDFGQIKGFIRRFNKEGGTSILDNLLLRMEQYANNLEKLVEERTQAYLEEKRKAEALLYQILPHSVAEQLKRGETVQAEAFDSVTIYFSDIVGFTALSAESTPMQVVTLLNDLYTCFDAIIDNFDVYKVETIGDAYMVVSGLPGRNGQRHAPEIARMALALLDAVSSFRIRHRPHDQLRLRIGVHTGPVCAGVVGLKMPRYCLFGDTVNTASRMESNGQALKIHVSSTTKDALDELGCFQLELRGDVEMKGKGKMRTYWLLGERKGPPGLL
Sequence of Parathyroid hormone/parathyroid hormone-related peptide receptor (Homo sapiens) (Q03431 whole entry, looked up): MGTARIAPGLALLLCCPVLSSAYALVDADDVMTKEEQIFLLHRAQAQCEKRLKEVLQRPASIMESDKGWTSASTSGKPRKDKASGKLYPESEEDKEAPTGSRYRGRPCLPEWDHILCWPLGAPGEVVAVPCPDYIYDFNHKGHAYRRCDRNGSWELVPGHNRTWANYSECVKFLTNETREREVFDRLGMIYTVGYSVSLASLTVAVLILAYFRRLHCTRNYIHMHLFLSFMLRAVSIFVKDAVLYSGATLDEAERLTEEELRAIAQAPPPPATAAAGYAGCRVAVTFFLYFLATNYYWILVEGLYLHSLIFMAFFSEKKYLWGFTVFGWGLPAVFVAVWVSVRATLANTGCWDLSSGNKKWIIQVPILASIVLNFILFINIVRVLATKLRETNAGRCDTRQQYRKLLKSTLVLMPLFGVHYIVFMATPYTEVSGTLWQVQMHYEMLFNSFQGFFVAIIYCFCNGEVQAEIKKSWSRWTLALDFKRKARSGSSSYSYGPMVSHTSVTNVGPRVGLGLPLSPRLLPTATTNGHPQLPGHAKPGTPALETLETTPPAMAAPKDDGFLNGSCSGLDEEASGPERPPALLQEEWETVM

Regarding `O=C1N=C(O)CN1/N=C/c1ccc(-c2ccc([N+](=O)[O-])cc2)o1`, the outcome in [1] and in assay [4] was inactive. The Potency result in [2], in [3], in assay [5], in assay [6], in [7] and in assay [8] was “inactive” throughout. The Potency entry in assay [9], in [11], in [12], in assay [13], in assay [14] and in [15] was “inactive” in each case. Also, the Potency result in assay [16] and in assay [17] was “inactive” in each case. For the same compound, the Potency in [10] was 5310 nM (active).
Turning to `CCN(CC)C(C)CN1c2ccccc2Sc2ccccc21` (configuration not stated), the outcome in assay [1], in [18] and in assay [4] was inactive. Besides, the Potency entry in assay [2], in [3], in [5], in [6], in assay [8] and in [9] was “inactive” in each case. The Potency entry in assay [10], in assay [11], in assay [19], in assay [13], in assay [15] and in assay [16] was “inactive” each time. For the same compound, the Potency entry in assay [17] is “inactive”.
As for `CC[C@H]1CN2CCc3cc(OC)c(OC)cc3[C@@H]2C[C@@H]1C[C@H]1NCCc2cc(OC)c(OC)cc21`, the compound was called inactive in [1], in [18], in assay [20] and in assay [4]. The Potency result in [2], in assay [3] and in assay [5] was “inactive” throughout. In addition, the Potency in [6] is 333 nM (active); in assay [7] it was 1060 nM (active); in assay [8] it was 237 nM (active); in [10], 211 nM (active); in [11], 389 nM (active); in assay [19], 750 nM (active). The Potency in assay [12] was 1330 nM (active); in assay [13], 376 nM (active); in assay [14], 433 nM (active); in [16], 335 nM (active); in [17], 347 nM (active).
In the case of `CC(C)C(=O)c1c(C(C)C)nn2ccccc12`, the result in assay [1], in [18], in assay [20] and in [4] was inactive. Also, the Potency entry in assay [2], in assay [3], in assay [5], in assay [7], in assay [8] and in assay [10] was “inactive” throughout. Further, the Potency result in [11], in [19], in assay [13], in assay [14], in [15] and in [16] was “inactive” in each case. The Potency result in assay [17] is “inactive”.
Regarding `CC1=C(CC(=O)O)c2cc(F)ccc2/C1=C\c1ccc(S(C)(=O)=O)cc1`, the result in assay [1], in assay [18] and in assay [4] was inactive. Also, the Potency entry in [2], in [3], in assay [5], in [6], in [8] and in assay [10] was “inactive” in each case. In addition, the Potency result in assay [11], in assay [19], in assay [12], in assay [15], in [16] and in assay [17] was “inactive” in each case.
Turning to `CCN(CC)CCNC(=O)c1cc(Cl)c(N)cc1OC`, the call in [1], in [18], in assay [20] and in assay [4] was inactive. Also, the Potency entry in assay [2], in assay [3], in assay [5], in assay [6], in assay [7] and in assay [8] was “inactive” throughout. In addition, the Potency entry in [9], in assay [11], in assay [19], in assay [12], in assay [13] and in [14] was “inactive” in each case. The Potency entry in assay [15], in assay [16] and in assay [17] was “inactive” throughout.
